# Compound activity as filed in PubChem BioAssay.
# In the library only some 10% were active in any assay of this set; here they are far more common.
# GPT2 inh = inhibitors of human GPT2 alanine aminotransferase | Recombinant GPT2, coupled pyruvate oxidase/HRP Amplex Red fluorescence | AID 1671188 | 0.25% of 100,000 active | Q8TD30 | Potency, µM (top dose mostly 57.7 µM), for inactives: at the top dose activity change, negative = inhibition, most hits filed as inhibitors; note: nearly all actives have a fitted effect of over 60% in size
# Target sequence (Q8TD30 whole entry, looked up): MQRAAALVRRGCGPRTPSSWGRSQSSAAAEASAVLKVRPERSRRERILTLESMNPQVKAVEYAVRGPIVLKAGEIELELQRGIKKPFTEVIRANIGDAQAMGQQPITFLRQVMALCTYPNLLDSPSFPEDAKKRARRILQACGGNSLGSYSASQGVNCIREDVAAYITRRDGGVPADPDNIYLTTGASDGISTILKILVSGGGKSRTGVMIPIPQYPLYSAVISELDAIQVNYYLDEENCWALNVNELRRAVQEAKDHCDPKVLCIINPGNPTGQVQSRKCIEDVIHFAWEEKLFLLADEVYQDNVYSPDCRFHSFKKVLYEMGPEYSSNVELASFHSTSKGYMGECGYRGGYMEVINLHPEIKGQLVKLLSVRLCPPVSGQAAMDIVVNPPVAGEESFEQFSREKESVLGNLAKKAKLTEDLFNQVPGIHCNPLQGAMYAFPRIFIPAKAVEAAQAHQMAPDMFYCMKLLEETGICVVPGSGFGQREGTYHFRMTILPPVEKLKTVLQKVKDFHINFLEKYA
#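 Recombinant GPT2 (10ng/uL) with 250uM a-KG and 2mM L-alanine, 30 min at room temperature, in HEPES pH 7.5 buffer. Pyruvate detected by pyruvate oxidase/HRP/Amplex Red fluorescence after 30 min in the dark; AOA (50uM) as positive control.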
# hNpr1 antagonist = blocks ANP-stimulated signaling of human Npr1 receptor; 1.6% of 76,000 active; Potency, µM (highest dose often 46.3 µM), for the others: at the top dose activity change, negative = inhibition, hits mostly inhibitors; P16066; HEK293 hNpr1 GloSensor cGMP, ANP-stimulated luminescence; calls by dose curve; note: nearly all actives have a fitted effect of over 60% in size
#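 Compound pre-incubated 30 min at room temperature on GloSensor-loaded HEK293 cells stably carrying hNpr1 and the pGS-40F cGMP biosensor. Stimulation uses hNppA at 0.1 nM final; luminescence is taken at baseline and 20 min post-agonist.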
# NIH3T3 tox = cytotoxic compounds in NIH 3T3 cells; NIH 3T3 viability, CellTiter-Glo ATP luminescence, 48-72 h; Potency, µM (titrated, usually from 96.7 µM), inactives show top-dose activity change, negative = cytotoxicity, most hits filed as inhibitors; 4.3% of 94,000 active; note: nearly all actives have a fitted effect of over 55% in size
#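 Cytotoxicity is measured as loss of cellular ATP: NIH 3T3 cells (400/well) are exposed to compound for 48 or 72 hr at 37 °C, then CellTiter-Glo luminescence is imaged after 10 min at room temperature.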
# HEK cytotox = cytotoxic compounds in HEK 293 cells | Potency, µM (highest dose often 115 µM), inactives show top-dose activity change, negative = cytotoxicity, actives largely listed as inhibitors | 6.6% of 94,000 active | HEK 293 viability, ATP luminescence (CellTiter-Glo), 48-72 h; note: nearly all actives have a fitted effect of over 60% in size
#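 HEK 293 cells seeded at 250 cells/well were exposed to compound for 48 or 72 hr at 37 degree Celsius. Viability taken as ATP content by CellTiter-Glo luminescence.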
# FLuc inh = blocks purified firefly luciferase enzyme activity; AID 1347043; 2.5% of 76,000 active; Potency, µM (titrated, usually from 115 µM), most hits filed as inhibitors; P08659; purified P. pyralis luciferase, luminescence, biochemical; note: nearly all actives have a fitted effect of over 65% in size
#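 Cell-free enzyme assay, 10nM P. pyralis luciferase, luciferin and ATP each at 10uM. Inhibition profiled over a 6-point titration, read as luminescence.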
# * hit, by the source's call; i = inactive; ? = inconclusive; nt = no result shown; [ ] = another dose, or the depositor's remark. Unless noted, calls come from the whole dose curve; as a rule, active = well fitted curve in the direction sought with a large enough effect; inconclusive = small, poorly fitted or top-dose-only effect, or another doubt; inactive = no such curve, though single readings can be large; an effect the other way counts as inactive or inconclusive. % is set by controls: 0 for no effect and ±100 for the full control effect; potency is the fitted concentration of half-maximal effect.
SMILES,GPT2 inh,hNpr1 antagonist,NIH3T3 tox,HEK cytotox,FLuc inh
CN(Cc1ccccc1C(F)(F)F)C(=O)c1ccccc1Cl,i,0%[70.6 µM],-30%[138 µM],?,i
COCc1ccc2c(c1)c(OC(C)(C)C(=O)NC1CC1)nn2CCC(C)C,i,?,?,?,i
CCn1nccc1C(=O)N1CCC(CCOC)(NC(=O)c2ccccc2)CC1,i,nt,3%,-5%,nt
O=c1[nH]c(C2CCCN(Cc3cccc(-c4cccs4)c3)C2)nc2ccc(F)cc12 (centres undefined),-3%,?,32µM*,32µM*,i
C=CCNC1=C2C[C@@H](C)C[C@H](OC)[C@@H](O)[C@@H](C)C=C(C)[C@H](OC(N)=O)[C@@H](OC)C=CC=C(C)C(=O)NC(=CC1=O)C2=O,3%,nt,nt,nt,nt
O=C(c1cc(C2CC2)[nH]n1)N(Cc1ccc2c(c1)OCO2)C1CC1,i,-7%,-33%,?,28µM*
CCCCCC(=O)Nc1nc2c(s1)C[C@@H]1[C@](C)(CO)[C@H](O)CC[C@@]1(C)[C@@H]2CC(=O)Nc1cccc(O)c1,-25%,-15%,?,?,i
CCOCCn1cc(C2CCN(S(=O)(=O)c3cccc(Cl)c3C)CC2)c2ccccc21,1%,-12%,-25%,?,i
O=C1Nc2ccc(-c3ccccc3)cc2C(=O)N2CCN(C(=O)c3ccccc3)C[C@H]12,?,-13%[70.6 µM],?,89µM*,i
COc1ccc(C(=O)Nc2cc(-c3ccncc3)nn2-c2ccccc2)cc1,5%,nt,?,?,nt
O=C(c1ccccc1)N1CCC2(CC1)N=C(c1cccc(Br)c1)NO2,i,-11%,?,?,i
COc1ccc(Cn2c(=O)c(C(=O)NCc3cccc(C(F)(F)F)c3)nc3cccnc32)cc1,i,nt,?,?,nt
CN1CC(=O)N(C2CCNC2)Cc2c1ncnc2N1CCCN(Cc2ccccc2)CC1 (centres undefined),-20%,nt,i,-7%,nt
COc1ccc(-c2cnc3[nH]cc(CC(=O)NCCN(C)C)c3c2)cc1,3%[88.5 µM],-12%[70.6 µM],50µM*,100µM*,i
O=c1cc(N2CCOCC2)oc2c(-c3ccccc3F)nccc12,1%[88.5 µM],15%[70.6 µM],8.9µM*,?,i
CC1(C(=O)NCc2cnccn2)CCc2cnc(NCc3ccccc3)nc21 (centres undefined),3%[88.5 µM],1%[70.6 µM],50µM*,-4%[172 µM],i
Cc1cc(C)cc(-c2ccc(CN3CCCC3C(=O)N3CCCC(C)C3)cc2)c1 (centres undefined),i,nt,?,35µM*,nt
O=c1[nH]ccc2cc(OC3CCNCC3)ccc12,i,nt,nt,nt,nt
O=C(c1cc2cn(C3CC3)cc2s1)N1CCc2ccccc2C1,2%,-1%,?,89µM*,i
Cc1noc(-c2cccc(OC3CN(S(=O)(=O)c4cn(C)cn4)C3)c2)n1,-14%,-6%,-21%,-8%,i
O=C(c1ccccn1)N1CCOc2c(O)cc(-c3cccc(Cl)c3)cc2C1,-11%,-24%,-26%,45µM*,i
CC1(C)[C@H](Cc2cc(CO)on2)C[C@@H]1NC(=O)c1cccnc1,i,5%[70.6 µM],-1%[174 µM],2%[172 µM],i
O=C(NCCc1ccc(Cl)cc1)C1CCCN1Cc1ccc(-c2cncnc2)cc1 (centres undefined),i,nt,?,?,nt
Cc1c(-c2cn(C)c(=O)n3cc(COc4ccc(Cl)cc4)nc23)cnn1C,?,-5%[70.6 µM],?,?,?
COC1CCCN(c2cc(-c3cccnc3)nc3c(C)noc23)C1 (centres undefined),-8%[88.5 µM],-3%[70.6 µM],35µM*,?,i
SMILES,GPT2 inh,hNpr1 antagonist,NIH3T3 tox,HEK cytotox,FLuc inh
COc1ccc(N2CC3CCC(C2)N3Cc2ccc(C#N)cc2)cc1,10µM*,nt,-21%,-28%,nt
Cc1ccsc1C(=O)N1CCC2(CC1)CC(N(Cc1ccc(F)cc1)C1CC1)CCO2 (centres undefined),i,-25%,?,?,i
O=C(NCCc1ccccc1F)c1nc2sccn2c1-c1ccc(F)cc1,-8%,nt,?,?,nt
CC1(NC(=O)C2CC2)CN(Cc2nc(-c3cccc(N4CCOCC4)c3)cs2)C1,i,-2%[70.6 µM],-20%[138 µM],?,40µM*
COCc1nncn1C1CCN(S(=O)(=O)c2cccc(Cl)c2)CC1,i,0%,-2%,1%,i
NCc1cccc(-c2ccccc2F)c1,-1%[88.5 µM],nt,-27%[138 µM],-18%[172 µM],nt
CCCN(C)c1nccnc1OC1CCN(C(=O)c2ccn[nH]2)C1 (centres undefined),?,-3%,-28%,?,22µM*
CCc1nc(CN2CCOC(c3ccc4cc(OC)ccc4c3)C2)no1 (centres undefined),i[11.5 µM],2%,?,?,40µM*
CC(=O)NC1CCN(Cc2cccc(-c3cccs3)c2)CC1,i,nt,?,?,nt
COc1ccc(C(=O)N2CCC(Cc3nc(C(C)C)no3)CC2)cc1OC,i,?,-45%,?,i
COc1ccccc1-c1ccc(CN2CCCCC2C(=O)NCc2ccc(F)cc2F)cc1 (centres undefined),nt,nt,?,20µM*,nt
COc1ccc(Nc2ccnc(N3CCCC(C(=O)N4CCC(Cc5ccccc5)CC4)C3)n2)cc1 (centres undefined),-17%,nt,28µM*,20µM*,nt
CCOc1ccccc1C(=O)NC1CCN(c2cc(-c3ccc(Cl)cc3)[nH]n2)C1 (centres undefined),?,-23%,?,35µM*,i
O=C(Nc1ccc2c(c1)OCO2)C1CN(S(=O)(=O)c2cccnc2)CC12CCCCC2 (centres undefined),2%,-3%,-27%,-30%,40µM*
COCCNC(=O)[C@@H]1Cc2cn(Cc3ccncc3)c3cccc(c23)[C@H](CC(C)C)N1,5%[88.5 µM],-3%[70.6 µM],45µM*,45µM*,i
CC(=O)NC1(C)CCN(Cc2ccc(-c3cccc(C(F)(F)F)c3)cc2)C1 (centres undefined),i,-15%[70.6 µM],45µM*,50µM*,63µM*
Clc1cnccc1CN1CCNc2cc(-c3ccccc3)ncc2C1,0%[88.5 µM],-16%[70.6 µM],?,?,28µM*
O[C@H]1[C@H](NCc2ccccc2)[C@H]2CO[C@H](O2)[C@@H]1Sc1ccccc1,-20%[88.5 µM],2%[70.6 µM],-12%[138 µM],?,i
Oc1cccc(CN(Cc2ccsc2)Cc2ccco2)c1,i,1%,32µM*,35µM*,i
Cn1ncc2c(C(=O)NCc3ccncc3)cc(-c3ccc(F)cc3)nc21,3%,nt,?,?,nt
Fc1ccc(-c2nnc3ccc(N4CCN(c5ccccn5)CC4)nn23)nc1,0%[88.5 µM],-2%[70.6 µM],?,-6%[172 µM],i
